From PubChem BioAssay
Anthrax LF prot: blocks Bacillus anthracis lethal factor protease | P15917 | AID 588501 | multiplex microsphere protease cleavage assay, LF | inhibition, % at 10 µM | hit rate 0.12% among 360,000; further: plate controls were buffer without enzyme for full effect and enzyme alone for no effect
SARS 3CLpro inh: SARS-CoV 3CLpro protease inhibition. P0C6X7. hit rate 0.14% among 290,000. recombinant SARS-CoV 3CLpro, quenched FRET peptide cleavage. inhibition, % at 6 µM; in the data active means inhibition above about 12%
CCHFV vOTU inh: CCHFV vOTU protease inhibition | Pep-AMC fluorescence | inhibition, % at 11.5 µM | hit rate 0.55% among 370,000; in the data active means inhibition above about 30%; further: 0% = vehicle wells with enzyme and 100% = no enzyme wells
Bead autofluor: flagged as autofluorescent in microsphere protease counterscreen | compound autofluorescence counterscreen, microsphere flow cytometry; stronger effect = higher value | fluorescence intensity (no concentration beside the values) | AID 624483 | hit rate 3.1% among 360,000; in the data active means fluorescence intensity above about 16000; inconclusive means no clear call, values can overlap the other calls
BoNT-A LC inh2: blocks Botulinum neurotoxin A light chain protease; multiplex microsphere protease substrate cleavage, flow cytometry; inhibition, % at 10 µM; AID 588499; hit rate 0.17% among 360,000; further: plate controls were buffer without enzyme for full effect and enzyme alone for no effect
BoNT-F LC inh: inhibitors of Botulinum neurotoxin F light chain protease | hit rate 0.22% among 360,000 | Multiplex microsphere protease cleavage assay, flow cytometry | inhibition, % at 10 µM; in the data active means inhibition above about 35%, passing the limit was not always enough; inconclusive means no clear call, values can overlap the other calls; further: plate controls were buffer without enzyme for full effect and enzyme alone for no effect
Numbers without * were called inactive; u = inconclusive; x = not tested or not shown. In the library only some 3.9% were active in any assay of this set; here they are far more common. Unless noted, no stated cut-off is given here; in the data, active means inhibition above about 30%; inconclusive means no clear call, values can overlap the other calls; inactive means below that.

SMILES	Anthrax LF prot	SARS 3CLpro inh	CCHFV vOTU inh	Bead autofluor	BoNT-A LC inh2	BoNT-F LC inh
Cc1ccc(C(=O)NC2CCC(C)CC2)o1 (stereo not drawn)	x	x	7	x	x	x
Fc1ccc(N2CCN(c3nc(-c4ccco4)cc(C(F)(F)F)n3)CC2)cc1	-16	-1	7	9624	0	12
CCc1ccc(-c2nc(CN3CCC(C(=O)NCCN(CC)c4ccccc4)CC3)c(C)o2)cc1	-15	0	-2	6106	0	-15
COc1ccc(NC(=O)c2oc3ccccc3c2NC(=O)c2ccc3c(c2)OCO3)cc1	-3	-1	-7	22577*	2	-2
CCCc1ccc(OCc2ccc(C(=O)O)o2)c(OC)c1	1	0	0	2799	0	4
CCOC(=O)C1=C(C)NC(=O)C(C#N)C1c1ccco1 (stereo not drawn)	-1	4	-7	18722*	u	-17
COc1ccc(-c2c(C)n([O-])c3c([n+]2=O)CCCC3)cc1OC	x	0	x	x	x	x
c1ccc(Cc2nn3c(Cn4nnc5ccccc54)nnc3s2)cc1	-1	6	-3	22542*	u	-1
CC(C)NC(=O)C1(C)CCCN1C(=O)c1ccccc1Br (stereo not drawn)	3	x	0	3140	-1	9
CN1OC[C@@H]2CN(Cc3ccc4c(c3)OCO4)[C@H](c3ccc(N4CCCCC4)cc3)C[C@@H]21	-22	x	20	23460*	-15	15
Cc1cccc(NC(=O)C2C(C(=O)O)C3C=CC2C32CC2)c1C (stereo not drawn)	7	3	13	5639	0	2
O=C(NCCc1ccccc1)C(=O)NCC1CCNCC1	x	0	x	x	x	x
COc1ccc(NC(=O)N2CCCc3ccccc32)cc1	-1	-2	-3	20850*	0	-3
NC(=O)c1c(NC(=O)CCCC(=O)O)sc2c1CCCCCC2	-2	1	15	2094	0	2
COc1cc(NC(=O)c2ccco2)c(C(=O)O)cc1OC	-3	-2	-4	23681*	-2	-2
COC(=O)c1c(-c2ccccc2)c[nH]c1C	-6	0	-11	4884	u	u
CCOC(=O)CSc1nnc(NCC(=O)OC)c(=O)[nH]1	0	-2	-3	21379*	-6	-7
O=S(=O)(NCC1CCCO1)c1ccc(Oc2ccccc2)cc1 (stereo not drawn)	-3	-1	-13	21154*	-2	-2
COC(=O)CSc1nnc(CNC(=O)c2cc(OC)cc(OC)c2)n1-c1ccc(F)cc1	-3	-1	8	4396	0	1
Cc1ccc(-c2nc3cc(N)ccc3o2)cc1	-2	2	1	23399*	0	-1
CCOC(=O)c1cc(-c2ccc(Cl)cc2)nc2c1c(C)nn2CCC#N	5	-1	-6	3036	1	-1
CCOC(=O)N1CCN(C(=O)C[C@H]2C[C@@]3(C(=O)OC)C(=C[C@H](C4CCCC4)O[C@@H]3C)N(Cc3ccc(Cl)cc3Cl)C2=O)CC1	x	x	10	x	x	x
CC(=O)OC1(C(F)(F)F)Oc2ccccc2NC1=O (stereo not drawn)	2	-7	-2	18158*	u	7
O=S(=O)(Nc1ccc2c(c1)nc1n2CCN(Cc2ccccc2)C1)c1ccc(F)cc1	3	-1	-1	24166*	2	-12
CCCNC(=O)CCc1nnc2ccc(N3CCC(C)CC3)nn12	-2	3	2	3367	0	6
SMILES	Anthrax LF prot	SARS 3CLpro inh	CCHFV vOTU inh	Bead autofluor	BoNT-A LC inh2	BoNT-F LC inh
CCc1nnc(NC(=O)c2ccc(-c3cc(C(F)(F)F)ccc3Cl)o2)s1	-3	1	-10	11257	-1	-9
Cc1ccc(-c2cc(C)nc3nc(N)nn23)cc1	1	5	-35	16426*	0	3
CCOc1cccc(-c2nnc(SCC(=O)Nc3cc(OC)cc(OC)c3)n2N)c1	-2	1	1	22656*	u	-3
COc1ccc2cc(CCOC3CCCCO3)ncc2c1 (stereo not drawn)	-7	x	-8	2874	0	-2
CCc1nnc(NC(=O)c2ccc(COc3ccccc3)o2)s1	-4	2	0	17254*	-3	-3
CCCCCOC(=O)C1C2C=CC3(CN(c4ccccc4C)C(=O)C13)O2 (stereo not drawn)	0	-3	-5	21724*	1	2
COc1cc(SC)ccc1C(=O)NCc1ccc(C)cc1	-2	0	4	19956*	2	3
CCOC(=O)C1CCN(C(c2cc3ccc(C)cc3[nH]c2=O)c2nnnn2C2CCCCC2)CC1 (stereo not drawn)	1	-1	0	28733*	-3	1
CCOc1ccc(C2C(C#N)=C(N)Oc3cc(C)n(CCN(C)C)c(=O)c32)cc1OCC (stereo not drawn)	-2	-3	-6	16485*	0	0
Cc1sc2nc3c(C(=O)N4CCN(c5ccccn5)CC4)cccn3c(=O)c2c1C	x	0	x	x	x	x
O=C(Nc1ccc(S(=O)(=O)N2CCOCC2)cc1)c1ccco1	-2	-3	-1	4574	-1	-5
CC(C(=O)Nc1ccc(Cl)cc1)c1ncc(C(F)(F)F)cc1Cl (stereo not drawn)	-1	4	0	20389*	1	-2
Cc1ccccc1NC(=O)CSc1nc(N2CCCCC2)nc(N2CCCCC2)n1	-3	0	-10	22832*	u	-4
CCC(=O)OC1(C(C)=O)CCC2C3CCC4=CC(=O)CCC4(C)C3CCC21C (stereo not drawn)	8	x	6	3852	0	-6
COc1ccc(N(C(=O)c2ccn[nH]2)C(C(=O)NC2CCCC2)c2ccc(F)cc2)cc1 (stereo not drawn)	0	-1	-6	4014	1	-13
Cc1cccc(Cn2cc(CN3CC(N(C)CCCOC(=O)c4cc5ccccc5o4)CS3(=O)=O)nn2)c1 (stereo not drawn)	x	x	0	x	x	x
Nc1c(N2CCOCC2)cc(Cl)c2nonc12	-2	-7	-2	23187*	u	-3
O=C1CC(N2CCN(c3nc4ccccc4s3)CC2)C(=O)N1c1cccc(F)c1 (stereo not drawn)	-8	-1	1	23609*	-2	-1
O=C(c1ccc(Cl)nc1)N1CCN(C/C=C/c2ccccc2)CC1	-1	1	-11	3244	0	2
Cc1cc(NC(NC(=O)c2ccco2)(C(F)(F)F)C(F)(F)F)no1	0	-1	2	17442*	-2	-4
CN(Cc1ccccc1)C(=O)CCNS(=O)(=O)c1ccc2c(c1)oc(=O)n2C	-1	-5	0	20317*	-1	-3
CCn1c(=O)c2cc(C(=O)N(C)CC(OC)OC)sc2c2ccccc21	38*	-6	-35	2981	-3	3
CCn1c(SCC(=O)NCc2ccc3c(c2)OCO3)nnc1-c1c[nH]c2ccccc12	-1	1	1	3148	0	-5
COc1ccccc1CNS(=O)(=O)c1cc(CN2C(=O)c3cccnc3C2=O)ccc1OC	0	-5	6	5539	0	5
COc1ccc(-c2cnn3c(N)c(S(=O)(=O)C(C)(C)C)cnc23)cc1	-10	4	6	21645*	u	0
NCCC(=O)N1c2ccccc2Sc2ccccc21	-14	2	-9	4134	-7	-44
CCOc1cccc(OCCCCN2CCOCC2)c1	1	-6	4	2461	0	0
